Results on 66 compounds are retold here after PubChem BioAssay AID1851 (National Center for Advancing Translational Sciences (NCATS), 2009).

In all, about 16,000 compounds went through this assay and about 5,700 (36%) were called active. About 24% were inconclusive and are not listed. Calls come from the whole dose curve; as a rule, active = well fitted curve in the direction sought with a large enough effect; inconclusive = small, poorly fitted or top-dose-only effect, or effect the other way; inactive = no such curve, though single readings can be large or run the other way. The list shows a part of the results. Square brackets hold non-standard residues; d marks the D form. Peptide text beside a SMILES is read from it. Ac5c = NC1(C(=O)O)CCCC1
% is set by controls: 0 for no effect and ±100 for the full control effect.

This assay deals with Cytochrome P450 1A2 (Homo sapiens) (UniProt P05177). Briefly: Cytochrome panel assay with activity outcomes. Particulars: recombinant CYP, pro-luciferin dealkylation, luminescence, p450-cyp1a2; series mostly up to 57.1 µM; activity, negative = inhibition: at the top concentration.
Sequence of Cytochrome P450 1A2 (Homo sapiens) (P05177 whole entry, looked up): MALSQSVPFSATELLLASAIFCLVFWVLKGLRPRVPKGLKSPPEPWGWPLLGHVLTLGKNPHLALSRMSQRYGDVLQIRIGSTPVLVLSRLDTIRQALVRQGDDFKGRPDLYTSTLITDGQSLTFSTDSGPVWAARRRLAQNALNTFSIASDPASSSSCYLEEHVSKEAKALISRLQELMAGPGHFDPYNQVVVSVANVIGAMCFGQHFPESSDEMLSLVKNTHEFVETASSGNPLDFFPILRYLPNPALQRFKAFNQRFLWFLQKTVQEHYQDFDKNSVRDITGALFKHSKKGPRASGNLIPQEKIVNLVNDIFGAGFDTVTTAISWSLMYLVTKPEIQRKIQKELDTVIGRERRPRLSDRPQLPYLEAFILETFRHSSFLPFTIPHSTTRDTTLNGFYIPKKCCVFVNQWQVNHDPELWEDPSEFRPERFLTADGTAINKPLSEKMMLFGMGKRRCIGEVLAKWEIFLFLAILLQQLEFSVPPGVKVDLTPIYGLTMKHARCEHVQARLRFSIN
For the compound `Cc1cccc(NC(=S)N2CCC(N(C)CC3CCCO3)CC2)c1C` (stereo unspecified), the “activity, negative = inhibition” value was 3.1% (inactive).

Broadly, the AC50 is the concentration giving half of the maximal activity seen. In the case of `COc1ncc2ncc(=O)n(C3CC3)c2n1`, the AC50 is 10 µM (active).

As to `O=[N+]([O-])c1cccc2c(Br)[nH]nc12`, the AC50 is 0.126 µM (active).

For the compound `Fc1nc(N2CCCC2)c(F)c(Oc2ccccc2Oc2c(F)c(F)nc(N3CCCC3)c2F)c1F`, the “activity, negative = inhibition” value was -26.3% (inactive).

As to `O=C(O)C[C@H](NC(=O)CP(=O)(O)O)C(=O)O.[NH-][C@@H]1CCCC[C@@H]1[NH-].[Pt]`, the activity, negative = inhibition was -15.5% [at 11.4 µM] (inactive).

Take `CCOc1cc2[nH]c(=S)n(CCCC(=O)NCc3ccco3)c(=O)c2cc1OCC`: the “activity, negative = inhibition” value is -24.3% (inactive).

With `CC(C)(C)NC(=O)C(Cc1ccccc1)NS(=O)(=O)c1ccc2c(c1)CCC(=O)N2` (stereo unspecified), the “activity, negative = inhibition” value was -16.2% (inactive).

Turning to `O=C(c1cnccn1)N1CCC2(CCCN(c3ccccn3)C2)CC1`, the “activity, negative = inhibition” value is -8.32% (inactive).

For `CC(C)(C)C(=O)Nc1ccnc(-c2cccnc2)n1`, the AC50 is 2.24 µM (active).

As to `N#C/C(=C\Nc1ccccn1)C(=O)C1CC1`, the AC50 was 1.26 µM (active).

As for `CSc1nc2ccccc2cc1/C=C(\C#N)c1cccc(Cl)c1`, the AC50 is 2 µM (active).

Take `Cc1ccc(/C=N/NC(=O)c2cccs2)cc1[N+](=O)[O-]`: the AC50 is 2.24 µM (active).

Take `COc1ccc(CN[C@H](C)C(=O)O)cc1`: the activity, negative = inhibition was -2.04% [at 11.4 µM] (inactive).

`CC(=O)NCCNc1nc(-c2ccccc2C(F)(F)F)nc2ccccc12`: the AC50 was 15.8 µM (active).

On to `Cc1ccc(NC(=S)N2CCN(C(=O)C3CCCO3)CC2)c(C)c1` (stereo unspecified), for which the “activity, negative = inhibition” value was -2.91% (inactive).

With `O=C(O)COc1c(Cl)cc(Cl)c2cccnc12`, the “activity, negative = inhibition” value is -1.3% [at 2.29 µM] (inactive).

Turning to `Cc1ccc(C)c(S(=O)(=O)N2CCC(c3nc4c(nnn4Cc4ccc(F)cc4)c(=O)[nH]3)CC2)c1`, the “activity, negative = inhibition” value is -22.9% (inactive).

For the compound `OC[C@@H](O)COc1cccc2ccccc12`, the AC50 was 0.631 µM (active).

Turning to `Cc1cc(=O)[nH]c2c1c(C)nn2C1CCOC(C)(C)C1` (stereo unspecified), the “activity, negative = inhibition” value is -2.35% (inactive).

For `Clc1ccc(-c2nc3ncccn3c2Nc2ccc3c(c2)OCCO3)cc1`, the AC50 is 6.31 µM (active).

Take `CC(=O)Nc1c(C(=O)N2CCOCC2)cnn1-c1ccc(C)c(C)c1`: the “activity, negative = inhibition” value is 41.4% (inactive).

Consider `CCCCSc1nnc(-c2cc3c(C(F)(F)F)nn(C)c3s2)n1C`, for which the AC50 was 14.1 µM (active).

Regarding `CNC(=O)/C(C#N)=c1\s/c(=C/C(=O)OC)c(=O)n1-c1ccccc1`, the “activity, negative = inhibition” value is -4.92% (inactive).

`O=C(Nc1cccc(-c2nc3ccccc3s2)c1)c1ccc2c(c1)OCO2`: the AC50 was 2 µM (active).

Take `O=C(N/N=C/c1cccc(C(F)(F)F)c1)C1CCN(c2ncc(C(F)(F)F)cc2Cl)CC1`: the “activity, negative = inhibition” value is -12.3% (inactive).

For `CC(C)Sc1cc(N2CCOCC2)nc(-c2ccc(Cl)cc2)n1`, the AC50 is 5.62 µM (active).

Regarding `O=C(O)c1ccc(C(=O)c2ccccc2C(=O)O)cc1C(=O)O`, the activity, negative = inhibition is 2.76% [at 11.4 µM] (inactive).

Take `CCCn1c2c(c(O)c(C(=O)NCc3ccccc3)c1=O)CCCC2`: the AC50 was 1.26 µM (active).

As to `COc1cc(CNCCc2ccccc2)ccc1OCC(=O)NC(C)(C)C`, the “activity, negative = inhibition” value is -16.3% (inactive).

Take `COCCNc1ncnc2ccc(-c3cccc(OC)c3)cc12`: the AC50 is 0.794 µM (active).

`CCOC(=O)NNc1nncc2ccccc12`: the AC50 was 5.01 µM (active).

`O=C(Cc1cccc2ccccc12)N/N=C/c1ccc(Sc2nc3ccccc3s2)o1`: the “activity, negative = inhibition” value was -12.4% (inactive).

`Cc1ccc2c(c1)N(CC(=O)NCc1cccs1)C(=O)C(C)O2` (stereo unspecified): the AC50 is 5.01 µM (active).

For the compound `CC(=O)[C@H]1CC[C@H]2[C@@H]3C=CC4=CC(=O)CC[C@@]4(C)[C@H]3CC[C@]12C`, the activity, negative = inhibition was -8.55% [at 25.6 µM] (inactive).

With `CCc1ncc(CO)n1Cc1cccc2ccccc12`, the activity, negative = inhibition is -6.53% [at 11.4 µM] (inactive).

Take `CCOc1cc2[nH]c(=O)n(CCCC(=O)NCc3ccc(OC)cc3)c(=O)c2cc1OCC`: the “activity, negative = inhibition” value is -7.25% (inactive).

Regarding `CCCC1(C(=O)OC)C=C2C(=C(C)C(=O)C2C)CN1` (stereo unspecified), the “activity, negative = inhibition” value was -20.6% (inactive).

With `CCCOc1cc(N)ccc1C(=O)OCCN(CC)CC`, the AC50 is 12.6 µM (active).

For the compound `Cc1ccc(-n2c(C)cc(C(=S)N3CCOCC3)c2C)cc1C`, the “activity, negative = inhibition” value was -22.6% (inactive).

Take `NCC(=O)NC1(C(=O)O)CCCC1` (H-Gly-[Ac5c]-OH): the activity, negative = inhibition is -5.18% [at 11.4 µM] (inactive).

On to `Cc1nc2ncnn2c(C)c1CCC(=O)NCc1ccco1`, for which the “activity, negative = inhibition” value was -27.7% (inactive).

Consider `CCCCNC(=O)NS(=O)(=O)c1cnccc1Sc1ccc(Cl)cc1`, for which the “activity, negative = inhibition” value is 1.56% (inactive).

Regarding `COCC(=O)N1CCC2(CCCN(Cc3cc(C(F)(F)F)cc(C(F)(F)F)c3)C2)CC1`, the “activity, negative = inhibition” value was 3.63% (inactive).

As to `O=S(=O)(c1ccccc1)N1CCN(c2cc(-c3ccccc3)nc3ncnn23)CC1`, the AC50 was 0.794 µM (active).

Take `Cc1cc(C)cc(OCC(=O)NNC(=O)c2cc(C)[nH]n2)c1`: the “activity, negative = inhibition” value was -6.86% (inactive).

In the case of `O=C1OCCC=C1[C@@H](O)CCc1ccccc1`, the activity, negative = inhibition was -0.0227% [at 11.4 µM] (inactive).

`CO[C@H]1COC(=O)[C@@H](CCSC)NC(=O)C/C=C\[C@@H](C)[C@H](OC)COC(=O)[C@@H](OCc2ccccc2)/C=C\[C@@H]1C`: the activity, negative = inhibition was -4.15% [at 11.4 µM] (inactive).

As to `Cc1cc(OC(=O)c2ccccc2Cl)cc(=O)n1C`, the AC50 is 3.55 µM (active).

`CCN(CC)CCOc1ccc(/C(=C(\Cl)c2ccccc2)c2ccccc2)cc1`: the AC50 is 12.6 µM (active).

Turning to `CN1CCN(c2ccncc2S(=O)(=O)N2CCN(C)CC2)CC1`, the activity, negative = inhibition is -7.43% [at 2.29 µM] (inactive).

As to `O=C(N/N=C/c1c(Nc2cccc(C(F)(F)F)c2)nc2ccccn2c1=O)c1ccccc1`, the AC50 was 2.82 µM (active).

On to `CCCCOc1cc(C[C@@H]2CNC(=O)N2)ccc1OC`, for which the AC50 is 10 µM (active).

As for `O=C(NC(=S)Nc1ccc2c(c1)OCO2)c1ccccc1`, the AC50 was 2.82 µM (active).

In the case of `O=C(CCn1c(=O)[nH]c2ccsc2c1=O)Nc1ccc(F)c(F)c1`, the “activity, negative = inhibition” value is -23% (inactive).

For `O=c1c2ccc([N+](=O)[O-])c3cccc(c32)c2nc3ccccc3n12`, the AC50 is 3.55 µM (active).

As for `CN(C)c1ncc2nc(-c3cc(F)cc(F)c3)c(=O)n(CCC#N)c2n1`, the “activity, negative = inhibition” value is -15.7% (inactive).

In the case of `CCN(CC)S(=O)(=O)c1ccc(C(=O)Nc2ncn(Cc3ccccc3)n2)cc1`, the “activity, negative = inhibition” value was -10.7% (inactive).

Consider `CCOc1ccc(C(=O)Nc2ccc(NC(=O)c3ccco3)c(Cl)c2)cc1Br`, for which the “activity, negative = inhibition” value is -16.5% (inactive).

As to `CNc1nc(-c2cccnc2)nc2ccccc12`, the AC50 was 0.1 µM (active).

For `CC[C@]1(O)C[C@@H]2CN(CCc3c([nH]c4ccccc34)[C@](C(=O)OC)(c3cc4c(cc3OC)N(C)[C@H]3[C@](O)(C(=O)OC)[C@@H](C(=O)OC)[C@@]5(CC)C=CCN6CC[C@@]43[C@@H]65)C2)C1`, the “activity, negative = inhibition” value was -17.5% (inactive).

With `O=C(Nc1nnc(COc2ccc(Cl)cc2)s1)c1ccc([N+](=O)[O-])cc1`, the “activity, negative = inhibition” value is 8.11% (inactive).

As for `COc1ccc(CNc2ccnc(-c3ccccc3OC)n2)c(OC)c1`, the AC50 was 5.01 µM (active).

Turning to `Cc1sc2ccccc2[n+]1CCC(C)S(=O)(=O)[O-]` (stereo unspecified), the AC50 result is “inactive”.

Turning to `COC(=O)[C@@H](NC(=O)Nc1ccc(C(C)=O)cc1)C(C)C`, the “activity, negative = inhibition” value is -4.26% (inactive).

With `CCN(CC)S(=O)(=O)c1ccc(C(=O)NC2=C(C(=O)OC)SCC2)cc1`, the AC50 is 12.6 µM (active).

Consider `CCN1C(=O)[C@H]2[C@H]3[C@H](O)[C@H](O)C/C(=N/NC(=O)OCc4ccccc4)[C@H]3CC[C@@H]2C1=O`, for which the activity, negative = inhibition is -7.29% [at 11.4 µM] (inactive).
